In the library only some 2.4% were active in any assay of this set; here they are far more common.
Pol kappa inh – DNA polymerase kappa (human) inhibition | AID 588579 | purified Pol kappa, fluorescent DNA synthesis assay, 10 min | Q9UBT6 | Potency, µM (series often up to 107 µM), without a hit: at the highest dose activity, negative = inhibition, hits mostly inhibitors | 400,000 tested, 0.53% active; note: % is set by controls: 0 for no effect and ±100 for the full control effect
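Enzyme at 10 nM met test compounds for 15 min at room temperature. Substrate addition (50 nM final) began the reaction, which was monitored by fluorescence at 0 and 10 min.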
POLH inh – inhibitors of human DNA polymerase eta. Q9Y253. recombinant Pol eta, fluorescent DNA replication assay. Potency, µM (top dose mostly 114 µM), for inactives: top-dose activity change, negative = inhibition, usual class: inhibitors. 390,000 tested, 1.2% active. AID 588591; note: % is set by controls: 0 for no effect and ±100 for the full control effect
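Pol eta at 10 nM preincubated with compounds 15 min at room temperature; reaction started with fluorescent substrate (50 nM final) and read kinetically at 0 and 10 min.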
FEN1 inh – blocks human flap endonuclease 1. P39748. Recombinant FEN1 flap cleavage, fluorescence, 15 min. Potency, µM (top dose mostly 114 µM), without a hit: top-dose activity change, negative = inhibition, most hits filed as inhibitors. 390,000 tested, 0.35% active; note: % is set by controls: 0 for no effect and ±100 for the full control effect; nearly all actives have a fitted effect of over 65% in size
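Potency values derive from four-parameter Hill fits of normalized qHTS data. The reaction used 10 nM FEN1 preincubated 15 min at room temperature with compound, then 50 nM DNA substrate, read at 0 and 15 min.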
WRN helicase inh – blocks human WRN helicase; Q14191; WRN helicase unwinding, fluorescent forked duplex, kinetic; Potency, µM (highest dose often 114 µM), for the others: at the highest dose activity change, negative = inhibition, most hits filed as inhibitors; 360,000 tested, 0.46% active; AID 651768; note: % is set by controls: 0 for no effect and ±100 for the full control effect; nearly all actives have a fitted effect of over 55% in size
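Fluorescence dequenching readout, ex 525 nm/em 598 nm, kinetic mode: forked duplex DNA (100 nM final) with adjacent fluorophore and quencher unwound by WRN (20 nM final) with 2 mM ATP. Compound preincubation 15 min, room temperature.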
POLI inh – DNA polymerase iota (human) inhibition. Q9UNA4. Pol iota fluorescent replication assay, 10 min. Potency, µM (top dose mostly 115 µM), inactives show at the highest dose activity, negative = inhibition, hits mostly inhibitors. 390,000 tested, 1% active. AID 588590
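Fluorescent replication assay read twice, at 0 min and 10 min after adding 50 nM (final) substrate. Enzyme (10 nM) and compounds were first incubated 15 min at room temperature; enzyme-free buffer wells were negative controls.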
Pol beta inh – blocks human DNA polymerase beta activity; 340,000 tested, 1.3% active; AID 485314; P06746; Pol beta primer extension/strand displacement, fluorescence kinetic; Potency, µM (titrated, usually from 114 µM), without a hit: top-dose activity change, negative = inhibition, most hits filed as inhibitors; note: % is set by controls: 0 for no effect and ±100 for the full control effect
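Kinetic readout of DNA synthesis with strand displacement by Pol beta. Compound and 10 nM enzyme sit 15 min at room temperature; 50 nM substrate starts the reaction, read immediately and at 10 min.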
* = called active by the depositor; ? = inconclusive; nt = not tested or not shown; [ ] = dose if it differs, or a comment. Calls come from the whole dose curve; as a rule, active = well fitted curve in the direction sought with a large enough effect; inconclusive = small, poorly fitted or top-dose-only effect, or another doubt; inactive = no such curve, though single readings can be large; an effect the other way counts as inactive or inconclusive. Potency is the fitted concentration of half-maximal effect.

SMILES	Pol kappa inh	POLH inh	FEN1 inh	WRN helicase inh	POLI inh	Pol beta inh
COc1ccc(/C=N/Nc2cc(C)nc3c(C)cccc23)cc1	-18%	?	18µM*	?	-13%	25µM*
O=C(N/N=C/C(Br)=C\c1ccccc1)c1n[nH]c2c1CCC2	-1%	-6%	-11%	-31%	25µM*	1%
O=C(CSc1ccc(-c2nc3ccccc3[nH]2)cn1)Nc1ccc2c(c1)OCCO2	-5%[60.1 µM]	-15%	-21%	-25%	?	18µM*
Cc1ccc2occ(C3N[C@H](C(=O)O)CS3)c(=O)c2c1 (some centres not stated)	-9%	?	0%	-29%	10µM*	4%
CCN(CCCCCCN)c1ccc2c(=O)[nH][nH]c(=O)c2c1	-5%	79µM*	3%	0%[11.6 µM]	46%	-27%
CCc1ccc(NC(=O)Cn2c(=O)ccc3cc(S(=O)(=O)N4CCCC4)ccc32)cc1	-2%[60.1 µM]	89µM*	-5%	nt	18%	7%
COC(=O)c1c(NC(=O)CCCOc2ccccc2C)sc2c1CCC2	5%	-14%	0%	nt	-20%	-1%
C(=C\c1ccccc1)/C=N/Nc1ccc2nncn2n1	8%	-20%	-5%	-7%	24%	-1%
Cc1ccc2nc(Cn3cc(C(F)(F)F)ccc3=O)cc(=O)n2c1	-17%	-11%	-1%	2%[57.1 µM]	63%	0%
CN(C)c1ccc(/C=C/c2cc[n+](C)cc2)cc1	-20%	-23%	?	79µM*	3%	-1%
COCCn1c(SCc2nc3sc(C(=O)OC)c(C)c3c(=O)[nH]2)nc2ccccc21	-1%	?	-13%	-5%	4%	-5%
O=C(CC[C@H]1O[C@@H](n2cnc3c(NC(=O)c4ccccc4)ncnc32)[C@H](O)[C@@H]1O)NCCCN1CCCC1=O	nt	nt	nt	-4%	nt	nt
O=C(NCc1ccccc1)c1cccc(Br)n1	-4%	-3%	-13%	-2%[11.6 µM]	79µM*	2%
O=C(O)Cc1ccc(NC(=O)C2CC=CCC2C(=O)O)cc1 (configuration not stated)	nt	nt	nt	nt	nt	22µM*
CCOc1ccccc1NC(=O)CCCc1nc(-c2ccccc2Cl)no1	3%	-5%	-16%	nt	-6%	19%
O=C(O)C1CCCC1	28µM*	nt	?	nt	?	nt
COc1ccc(CNC(=O)c2cc3cccc4c3n2CC(C)S4)c(OC)c1 (configuration not stated)	-11%	-9%	0%	nt	-20%	0%
Cc1cc2[nH]c(=O)c(=O)[nH]c2cc1S(=O)(=O)N1CCN(c2cccc(Cl)c2)CC1	-18%	0%	16%	2%[11.6 µM]	?	35µM*
CS(=O)(=O)c1ccc(/C=C2\C=Cc3ccccc32)cc1	-10%	nt	-25%	nt	-7%	nt
O=C(NCc1ccco1)c1cccc2c1C(=O)c1ccc(N3CCC(Cc4ccccc4)CC3)cc1S2(=O)=O	-29%	-14%	-15%	-4%	-4%	nt
COc1ccc(Cc2c(C3CCCCC3)nc3c(C)cc(Br)cn23)c(C)c1	nt	nt	nt	-7%	nt	nt
COc1cc(C(=O)Nc2ccc(C)c(S(=O)(=O)N(C)C)c2)ccc1OCC(=O)N1CCOCC1	-9%	?	1%	3%[11.6 µM]	50µM*	nt
CSC1=NSC2=NC(=O)/C(=C\c3ccc(OC(=O)c4ccco4)cc3)C(=N)N12	-31%	?	-3%	?	?	-29%
Cc1cccc(OCC(=O)Nc2nnc(-c3ccco3)s2)c1	-15%	-20%	12%	-20%[57.1 µM]	24%	?
CC#CCOC(=O)c1c(C)nc2sc3c(c2c1N)CC[C@@H](O)C3	-6%[19.4 µM]	nt	-30%	nt	-13%	nt
SMILES	Pol kappa inh	POLH inh	FEN1 inh	WRN helicase inh	POLI inh	Pol beta inh
CCOC(=O)c1cc(=O)n2[nH]c(-c3ccc(C)cc3)cc2n1	-18%	-12%	-5%	6%	-2%	-10%
CCOc1ccccc1NC(=O)C1=C(C)Nc2ncnn2C1c1sccc1C (configuration not stated)	-12%[60.1 µM]	-7%	-18%	nt	-9%	1%
CC(C)C[C@H](NC(=O)C1CC(=O)N(c2ccc3c(c2)OCO3)C1)C(=O)NC1CCCC1 (some centres not stated)	11%	89µM*	-3%	-9%[11.6 µM]	16%	14%
Cc1ccc(C(=O)N2CCN(c3ccc([N+](=O)[O-])cc3)CC2)o1	-4%	-20%	10%	5%	6%	89µM*
O=C(NCc1cccc(CNC(=O)c2ccco2)c1)c1ccco1	-11%	1%	-7%	-1%	21%	4%
COc1cc(Cl)c(NC(=O)c2cc(CN3CCCC3)on2)c(OC)c1	-9%	-10%	15%	nt	32%	-10%
O=C(Nc1ccccc1Sc1ccccc1)c1cnn2c1NC(=C1CC1)C=C2C(F)F	-9%	nt	-20%	nt	-29%	nt
COc1ccc(C(=O)/C=C/c2cc(C(=O)O)cc3c2OCOC3)c(O)c1	-27%	50µM*	-4%	?	?	?
Cc1cc[n+](-c2[nH]c(=O)sc2/C=N/N=C(\[O-])c2ccncc2)cc1C	-5%	0%	?	2%	1%	4%
Cc1ccc(NC(=O)CCN2CCN(CCO)CC2)cc1C	-10%	4%	2%	nt	12%	0%
Cc1nc2ccccc2c(C)c1CC(=O)N(C)CC(=O)Nc1cccc(F)c1	-13%	-11%	-9%	-13%	?	nt
CC(=O)c1ccc(S(=O)(=O)N2CCN(C(C)=O)CC2)cc1	-14%	22µM*	0%	19%	110%	-29%

Screening results (PubChem)
